# Test results taken from PubChem BioAssay AID1645858 (Buhrlage Lab, Dana-Farber Cancer Institute and Novartis …, 2021).
# Screen size: about 47,000 compounds; about 330 (0.7%) were called active. This is one part of a sample in which actives are shown more often than they occur. Unmarked numbers belong to inactive results. Rule as the data show it: active = inhibition above about 30%; inactive = the rest.
# Molecular target: OTU domain-containing protein 3 (Homo sapiens) (UniProt Q5T2D3)
# Experiment: blocks human OTUD3 ubiquitin-rhodamine cleavage (AID 1645858)
# Settings: purified OTUD3, Ub-rhodamine fluorescence, 2 h; at 25 µM; active compounds read high
# OTU domain-containing protein 3 (Homo sapiens), sequence (Q5T2D3 whole entry, looked up, the tested form may be a part): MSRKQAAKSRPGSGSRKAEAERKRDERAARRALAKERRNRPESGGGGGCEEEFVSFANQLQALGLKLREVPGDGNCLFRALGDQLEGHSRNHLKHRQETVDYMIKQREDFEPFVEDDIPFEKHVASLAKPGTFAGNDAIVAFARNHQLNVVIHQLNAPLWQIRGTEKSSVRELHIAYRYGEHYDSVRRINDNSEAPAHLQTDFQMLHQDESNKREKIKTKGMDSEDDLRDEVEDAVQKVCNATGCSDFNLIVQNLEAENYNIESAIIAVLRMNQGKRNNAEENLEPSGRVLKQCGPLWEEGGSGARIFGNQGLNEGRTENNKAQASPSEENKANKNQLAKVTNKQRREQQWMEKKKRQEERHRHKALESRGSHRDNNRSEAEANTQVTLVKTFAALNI
row,SMILES,inhibition
1,O=C1C(O)=C(c2ccc(O)c(O)c2)C(=O)C(O)=C1c1ccccc1,73.3% (active)
2,CCn1c(CN(C)C(=O)Nc2cccc(C)c2)nc2cc(C(=O)N(C)C)ccc21,10.5%
3,COc1ccc(NC(=O)Cn2ncc3cccn3c2=O)cc1,-2.63%
4,Cc1ccc(NC(=O)N2CCC(CC(=O)N3CCCCC3)CC2)cc1,-0.189%
5,CCOc1ccccc1Oc1nnnn1-c1ccccc1,23%
6,O=C(NCCc1ccccc1)c1ccc2c(=O)n(Cc3ccco3)c(=O)n(Cc3cccc([N+](=O)[O-])c3)c2c1,36.8% (active)
7,CCn1c(CNC(=O)c2ccco2)nnc1SCC(=O)Nc1ccc(C)cc1,0.297%
8,Cc1nc(Nc2ncccn2)cc(C2CCCN2S(=O)(=O)N(C)C)n1 (stereo not given),-8.82%
9,CCc1ccc(S(=O)(=O)Nc2cc(C(=O)Nc3ccccc3)ccc2OC)cc1,-4%
10,O=C(Nc1nnc(-c2cccc([N+](=O)[O-])c2)o1)C1CCN(S(=O)(=O)c2ccc3c(c2)CCC3)CC1,30.3% (active)
11,Cc1cc(-c2ccc(S(=O)(=O)Nc3cccc(CN4CCCC4)c3)s2)n[nH]1,-13.6%
12,O=C(Cc1cc(=O)oc2cc(O)ccc12)N1CC[C@@]2(O)CCCC[C@H]2C1,1.08%
13,CC(C)c1cc(C2CCCN2C(=O)Cc2ccc(F)cc2)no1 (stereo not given),2.85%
14,CC(=O)c1ccc(C)c(=O)o1,9.1%
15,CC(Oc1ccccc1)C(=O)Nc1ccc(-c2cn3cccnc3n2)cc1 (stereo not given),4.02%
16,Clc1cc2nc(N3CCN(c4ccccn4)CC3)c3nncn3c2cc1Cl,44.6% (active)
17,Cc1nn(-c2ccccn2)c2ncc(C(=O)c3cc(F)ccc3O)cc12,-3.93%
18,C[C@@H]1CC[C@H]2C(CN3CCN(C)CC3)C(=O)O[C@]23[C@H]1CC[C@@]1(C)O[C@@H]31 (stereo not given in full),4.7%
19,CCN1CCN(c2ccc(-c3nc(-c4ccc(C)cc4)no3)cn2)CC1,-1.12%
20,CC(C)NC(=O)c1cccc(-c2noc(-c3ccccc3Br)n2)c1,0.0532%
21,O=C(Cn1cccc(-c2nc(-c3ccccc3)no2)c1=O)Nc1ccccc1F,6.4%
22,N#Cc1cccc(S(=O)(=O)c2c[nH]c3ccc(Cl)cc3c2=O)c1,-5.74%
23,Cc1nn(-c2ccccc2)c(C)c1S(=O)(=O)N1CCN(c2ccccn2)CC1,-4.16%
24,COC(=O)c1cc(S(=O)(=O)Nc2ccc(NC(=O)c3ccccc3)cc2)ccc1Cl,2.44%
25,Cc1ccc(S(=O)(=O)c2cnc3ccccc3c2N2CCC3(CC2)OCCO3)cc1,1.24%
26,Cc1ccc(Sc2c(C)[nH]n(-c3ccccc3)c2=O)cc1,7.8%
27,Cc1cnc2nc3c(cc2c1)CN(S(=O)(=O)c1cc(F)ccc1C)CC3,-230%
28,COc1cccc(CN2C[C@@]34CN(C(=O)C5CCC5)C[C@@H](C[C@@H]3S2(=O)=O)O4)c1,9.25%

row,SMILES,inhibition
1,Oc1ccc(O)c2c1C(O)CCC21Oc2cccc3cccc(c23)O1 (stereo not given),-11.1%
2,CCN1C[C@@]23CN(C(=O)c4cccc(Cl)c4)C[C@@H](C[C@@H]2S1(=O)=O)O3,11.4%
3,CCS(=O)(=O)N1C[C@H]2CN(Cc3ccccc3Cl)C[C@H]2C1,-1.12%
4,CC(C)Nc1ncnc2c1c(C(=O)N1CCCC1)c1ccccn12,-56.8%
5,Cn1cc(C(=O)N2CCCCC2c2nc(N)ncc2-c2ccccc2)ccc1=O (stereo not given),-2.37%
6,Cc1ccc(S(=O)(=O)N2CCC3(CC2)OC(C(=O)NCC(C)C)Cn2ccnc23)cc1 (stereo not given),-3.62%
7,CC(=O)N1CCC(N2CCC[C@H]2c2nc(-c3ccc(OC4CCCCC4)nc3)no2)CC1,-18.8%
8,CCN1C(=O)C[C@@H](C(=O)NCc2nc(C)no2)[C@@H]1c1ccccc1C,1.87%
9,Nc1c(C(=O)CN2CCc3ccccc32)c(=O)[nH]c(=O)n1C1CC1,-63.2%
10,CCn1nccc1C1CCCN1C(=O)C12CC3CC(CC(C3)C1)C2 (stereo not given),-2.13%
11,CCOc1ccc(S(=O)(=O)N2CCCC2c2ccco2)cc1 (stereo not given),-0.738%
12,COc1ccc(Cl)cc1C(=O)NCC(c1ccsc1)N1CCOCC1 (stereo not given),-5.99%
13,Cc1ccc(CN2C(=O)C(CC(=O)Nc3ccc(F)cc3)n3c2nc2ccccc23)cc1 (stereo not given),-8.71%
14,Cc1nccc(N2CCC(Cc3cncc(-c4cnc(C)n4C)n3)C2)n1 (stereo not given),3.33%
15,c1cc(CNCc2ccc3c(c2)OCO3)ccn1,0.0568%
16,CC1(C)Cc2c(c(-c3ccco3)nc3sc4c(SCCCc5ccccc5)ncnc4c23)CO1,33.5% (active)
17,COc1cccc(N2CCN(C(=O)c3sc4ncccc4c3-n3cccc3)CC2)c1,15.3%
18,O=C(Nc1ccc(Cl)c(Cl)c1)C1C2C=CC3(O2)C1C(=O)N(CCCN1CCN(Cc2ccccc2)CC1)C3C(=O)NC1CCCCC1 (stereo not given),-13.9%
19,COc1ccc(CNC(=O)c2[nH]nc3c2CCc2ccccc2-3)cc1,-5.63%
20,O=C(Cn1cccc1-c1nnc(C2CC2)o1)NC1CCCCC1,-15.9%
21,N#CCCN(C(=O)c1cc2c(s1)-c1ccc(Cl)cc1S(=O)(=O)C2)c1ccccc1,-4.41%
22,CC(C)=CCc1cc(O)ccc1O,-3.32%
23,CC(=O)c1ccc(NC(=O)CSc2ncnc3c2cnn3-c2ccc(C)cc2C)cc1,-0.915%
24,CSc1ncnc2c1sc1nc(-c3ccccc3)c3c(c12)CC(C)(C)OC3,7.31%
25,C#CCOc1ccc2ccccc2c1CN1CCc2ccccc2C1,14.8%
26,COCCn1cc2c3c(cccc31)CN(C(=O)c1cnccn1)CC2,-12.8%
27,COc1c(O)c2c(=O)cc(OC)c3c4c(OC)cc(=O)c5c(O)c(OC)c(CC(C)OC(=O)c6ccccc6)c(c(c1CC(C)OC(=O)Oc1ccc(O)cc1)c23)c54 (stereo not given),-24.8%
